These results are taken from PubChem BioAssay AID588683 (Broad Institute, 2011).

Results with a measured potency or affinity are listed apart. Active and inactive are the calls of the source. No rule for the calls is given here.

The target of this assay is Kelch-like ECH-associated protein 1 (Homo sapiens) + Nuclear factor erythroid 2-related factor 2 (Homo sapiens) (UniProt Q14145+Q16236). Briefly: Keap1-Nrf2 protein-protein interaction inhibitors, dose response, biochemical, fluorescence polarization, cherry-picked samples (AID 588683).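 Also: Kelch domain of Keap1 binding a fluorescein-labelled 9mer Nrf2 peptide; more negative means stronger inhibition of peptide binding.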 Conditions: Keap1/Nrf2 peptide fluorescence polarization, plate reader; series mostly up to 26 µM.
Chain of Kelch-like ECH-associated protein 1 (Homo sapiens) + Nuclear factor erythroid 2-related factor 2 (Homo sapiens) (Q14145 whole entry, looked up, the tested form may be a part): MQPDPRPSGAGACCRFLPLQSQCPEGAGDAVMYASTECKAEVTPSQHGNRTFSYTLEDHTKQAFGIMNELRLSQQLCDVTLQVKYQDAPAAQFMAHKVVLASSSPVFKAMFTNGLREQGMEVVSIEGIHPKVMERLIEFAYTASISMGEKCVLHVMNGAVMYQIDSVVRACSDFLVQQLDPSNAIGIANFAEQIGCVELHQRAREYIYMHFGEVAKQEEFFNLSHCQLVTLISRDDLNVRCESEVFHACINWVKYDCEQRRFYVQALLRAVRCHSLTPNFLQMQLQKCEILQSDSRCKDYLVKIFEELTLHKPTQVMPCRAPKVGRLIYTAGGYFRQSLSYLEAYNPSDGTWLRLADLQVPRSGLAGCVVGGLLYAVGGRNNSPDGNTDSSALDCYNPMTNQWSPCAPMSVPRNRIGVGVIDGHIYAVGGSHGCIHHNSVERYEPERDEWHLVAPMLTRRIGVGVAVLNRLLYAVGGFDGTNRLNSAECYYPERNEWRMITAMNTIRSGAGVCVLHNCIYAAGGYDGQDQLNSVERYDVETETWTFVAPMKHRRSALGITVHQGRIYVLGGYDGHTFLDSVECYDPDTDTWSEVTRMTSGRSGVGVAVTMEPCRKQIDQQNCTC
Chain of Kelch-like ECH-associated protein 1 (Homo sapiens) + Nuclear factor erythroid 2-related factor 2 (Homo sapiens) (Q16236 whole entry, looked up, the tested form may be a part): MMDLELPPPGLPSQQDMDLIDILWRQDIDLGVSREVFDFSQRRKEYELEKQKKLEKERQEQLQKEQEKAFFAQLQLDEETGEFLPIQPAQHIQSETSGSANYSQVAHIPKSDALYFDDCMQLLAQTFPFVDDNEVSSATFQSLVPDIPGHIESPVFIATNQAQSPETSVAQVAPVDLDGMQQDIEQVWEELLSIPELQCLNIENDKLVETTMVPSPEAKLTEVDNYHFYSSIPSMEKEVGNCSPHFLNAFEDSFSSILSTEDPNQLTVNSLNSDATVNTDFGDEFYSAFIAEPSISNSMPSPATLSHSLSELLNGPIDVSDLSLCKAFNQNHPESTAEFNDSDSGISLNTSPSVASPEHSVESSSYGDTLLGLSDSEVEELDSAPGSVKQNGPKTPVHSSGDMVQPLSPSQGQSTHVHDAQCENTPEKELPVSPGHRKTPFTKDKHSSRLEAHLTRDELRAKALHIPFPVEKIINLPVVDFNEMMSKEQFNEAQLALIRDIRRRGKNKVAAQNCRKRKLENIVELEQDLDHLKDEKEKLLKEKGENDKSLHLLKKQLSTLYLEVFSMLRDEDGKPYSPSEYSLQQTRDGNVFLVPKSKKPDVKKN
As to `COc1ccc(C2c3ccc(O)cc3Oc3ncn(CCCO)c(=N)c32)cc1OC` (stereo not drawn), the result was inactive.
In the case of `Cc1cc(=O)c2c([nH]1)c(C)cc1[nH]c(C)c(C)c12`, the outcome was inactive.
Regarding `CCSc1ncc(Cl)c(C(=O)Nc2ccccc2OC)n1`, the result was inactive.
The entry for `CCOc1cccc(C2C(C(=O)c3ccc(C)o3)=C(O)C(=O)N2c2nccs2)c1` (stereo not drawn) is “inactive”; for `N#C/C(=C\c1ccc[nH]1)C(=O)N1CCCCC1` it is “inactive”.
The entry for `COc1cccc(C2=CC(c3cccs3)n3nnnc3N2)c1` (stereo not drawn) is “inactive”; for `CCOc1ccc(OCCCC(=O)N(CC)CC(=O)Nc2c(F)cccc2F)cc1` it is “inactive”.
The entry for `NC(=O)CC(NC(=O)Cc1cccc2ccccc12)c1ccc(NCc2ccccc2)c([N+](=O)[O-])c1` (stereo not drawn) is “inactive”.
Take `Cc1ccc(C2C3CN(C(C)C)CC=C3C(C#N)=C(N)C2(C#N)C#N)cc1` (stereo not drawn): the outcome was inactive.
The value for `CCc1cc(C(=O)c2ccc(OC)cc2)c(N)s1` was “inactive”.
The value for `COc1cccc(NC(=O)CN(C)CC(=O)NCc2ccco2)c1` was “inactive”.
The entry for `CC1Cc2cc(/C=C3/SC(N4CCC(C(N)=O)CC4)=NC3=O)ccc2O1` (stereo not drawn) is “inactive”.
For the compound `COc1ccc(C2OC34CCCCC3C(C#N)(C#N)C2(C#N)C(=N)O4)cc1` (stereo not drawn), the result was inactive.
The entry for `O=C(Nc1ccccc1C(=O)N1CCCCCC1)c1ccc(F)cc1` is “inactive”; for `O=C(COC(=O)c1ccncc1)Nc1cccc2ccccc12` it is “inactive”; for `O=C1C(=Cc2ccco2)CCC1=Cc1ccco1` it is “inactive”.
The value for `CCOC(=O)c1c(C)[nH]c(C(=O)COC(=O)c2cccnc2Cl)c1C` was “inactive”; that for `O=C(CSC1=NNC(c2ccccn2)S1)Nc1cccc(Cl)c1` (stereo not drawn) was “inactive”; that for `O=C1CC(Cc2ccc(Cl)cc2)C(=O)N1c1cc(Cl)ccn1` (stereo not drawn) was “inactive”.
The value for `COc1ccc(NS(=O)(=O)c2ccc(F)c(Cl)c2)cn1` was “inactive”; that for `CN1C(=O)c2cccc3c(S(N)(=O)=O)ccc1c23` was “inactive”.
As to `C=CCn1cccc(C(=O)Nc2ccc(OC)c(Cl)c2)c1=O`, the result was inactive.
The value for `COc1ccccc1Cn1c(=S)[nH]c2ccccc2c1=O` was “inactive”; that for `COc1ccc(C2=CC(c3ccco3)n3ncnc3N2)cc1` (stereo not drawn) was “inactive”.
The value for `CCOCCCn1c(=NC(=O)c2cccs2)c(C#N)cc2c(=O)n3cccc(C)c3nc21` was “inactive”.
The value for `O=C(O)CC(Cn1cnnn1)c1ccccc1` (stereo not drawn) was “inactive”; that for `COc1cc2c3nnc(-c4ccc(F)cc4)c-3cn(Cc3ccc(C)cc3)c2cc1OC` was “inactive”; that for `O=C(CCCN1C(=O)/C(=C\c2ccco2)SC1=S)Nc1ccc(O)cc1C(=O)O` was “inactive”.
For `CCOc1ccc(C(=O)COC(=O)c2nn(CC)c(=O)c3ccccc23)cc1`, the result was inactive.
For `CN(CC(=O)Nc1cc(C(F)(F)F)ccc1-n1cncn1)Cc1ccccc1N1CCOCC1`, the result was inactive.
Consider `CCC(=O)c1cn(CC(=O)Nc2ccc(OC)cc2)c2ccccc12`, for which the outcome was inactive.
The value for `CC(OC(=O)c1ccc([N+](=O)[O-])o1)C(=O)NC1CCCCC1C` (stereo not drawn) was “inactive”; that for `O=C(NNc1cc(Cl)ccc1Cl)c1cccs1` was “inactive”; that for `CN(C)c1ccc2cc(S(=O)(=O)O)cc(O)c2c1` was “inactive”.
The value for `Cc1ccc(Cn2c(=N)c(C(=O)NC3CCCC3)cc3c(=O)n4ccccc4nc32)cc1` was “inactive”.
The value for `O=C1c2ccccc2-c2onc3ccc(N4CCCC4)c1c23` was “inactive”; that for `C=CCOC(=O)C1=C[C@H](c2csc3ccccc23)C[C@H](OCc2ccc(CO)cc2)O1` was “inactive”; that for `CCC(C(=O)NC1C(=O)N2C(C(=O)O)=C(CSc3nnc(C)s3)CSC12)c1ccccc1` (stereo not drawn) was “inactive”.
